Consider 40 compounds from PubChem BioAssay (NCI).

This is part of a sample that, as a whole, favours compounds with a hit. Of some 83,000 tested, about 20% had one in any assay.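 How to read the values: 0–100, growth inhibition (40 = 60% inhibited); 0, no net growth; -100 to 0, cell death (-40 = 40% of starting cells died; -100 = all dead).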 A number with no mark means an inactive call. Active and inactive are the calls of the source. The calls were made as follows: active = growth percent below 10; inactive = the rest.

This experiment has as its system HL-60(TB) leukemia. The experiment can be described thus: NCI-60 one-dose screen, 48 h (100 = growth as untreated, 0 = no growth, -100 = all killed). The following applies: 10 µM unless noted.
Turning to `Cc1cc(NC(=O)CNc2nc(Oc3ccc(F)cc3)nc(-c3ccc(F)cc3)n2)ccc1Cl`, the growth was 96.4%.

Take `Cc1nc2c(ccc3ccccc32)s1`: the growth is 84.2%.

With `CC(C)C1=NOC(=O)C1=Cc1cn(-c2ccco2)nc1-c1ccccc1`, the growth is 3.89% (active).

For the compound `O=C(c1ccccc1)N(CCc1ccc(Cl)cc1)C(=S)N(C(=O)c1ccccc1)c1ccccc1`, the growth was 90.3%.

With `CCN1CCN(c2ccc(NC(=O)Nc3nc4ccc(-c5ccccc5OC)cc4s3)cc2)CC1`, the growth was -74.1% (active).

Take `CCN(CCCNc1cc2c(c(N)c1S(=O)(=O)O)C(=O)c1ccccc1C2=O)c1ccccc1`: the growth is 84.9%.

For `c1coc2occoc=2o1`, the growth was 102%.

Consider `O=C1c2cccc3cccc(c23)C(=O)N1CCCCCCCCCCN1C(=O)c2cccc3cccc(c23)C1=O`, for which the growth was 99.6%.

In the case of `N#Cc1c(NCc2ccccc2I)sc2c1CCCCC2`, the growth is 100%.

Turning to `CCSc1oc(-c2ccccc2)nc1[P+](c1ccccc1)(c1ccccc1)c1ccccc1`, the growth was -35.1% (active).

Turning to `NS(=O)(=O)c1ccc(N2N=C(c3ccc(-c4ccccc4)cc3)CC2c2ccc(Cl)cc2)cc1` (stereo not given), the growth was 86.5%.

Take `O=C(Cc1nc2ccc([N+](=O)[O-])cc2nc1CC(=O)c1ccccc1)c1ccccc1`: the growth is 31.5%.

On to `Cn1nc(C(F)(F)F)c(-c2cc(C(F)(F)F)cc(C(F)(F)F)c2)c1-c1ccc(OCc2ccc(Cl)cc2)cc1O`, for which the growth is -39.9% (active).

Regarding `CC1(C)N=C(N)N=C(N)N1c1cccc(C#N)c1`, the growth was 35.7%.

Take `Cc1cc(C)c(S(=O)(=O)N2CCN(c3cc4c(cc3F)c(=O)c(C(=O)O)cn4C3CC3)CC2)c(C)c1`: the growth was 8.72% (active).

Take `COc1cc(/C=C/C(=O)N2CCN(C(=O)c3cc(OC)c(OC)c(OC)c3)CC2)ccc1OCCCN1C(=O)c2cccc3cccc(c23)C1=O`: the growth was 56.7%.

As to `O=C1/C(=C/c2ccc3c(c2)OCO3)SC(=S)N1CCc1ccc(O)cc1`, the growth is 90.9%.

For the compound `CC(C)=CC(=O)OCC(=O)O[C@@H]1C[C@]2(C(C)C)O[C@@]1(C)[C@@H]1CC[C@@H](C)[C@H]1[C@@H]2OC(=O)/C=C/c1ccccc1`, the growth was 85%.

Regarding `O=C(Nc1nc(C(=O)N2CCN(C(c3ccccc3)c3ccccc3)CC2)cs1)c1ccc(NC2CCCCC2)c([N+](=O)[O-])c1`, the growth is 98.5%.

As for `O=C1/C(=C/c2ccc(O)cc2)COc2ccc(O)cc21`, the growth is 96.2%.

In the case of `CC(C)C1=NOC(=O)C1=Cc1cn(-c2ccccc2)nc1-c1cccc([N+](=O)[O-])c1`, the growth was -4.77% (active).

With `O=C(Nc1ccc(F)cc1)Nc1ccccc1CNc1nc(Nc2ccc(OCCN3CCCC3)cc2)ncc1Cl`, the growth was -39.6% (active).

As for `Cc1nnc2nc(N)[nH]n2c1=O`, the growth was 99.6%.

On to `CCN(Cc1ccccc1)C1CCN(Cc2cc(Br)ccc2O)CC1`, for which the growth is 50.1%.

Regarding `Cc1nc(N/N=C/c2cn(-c3ccccc3)nc2-c2cc3ccccc3oc2=O)sc1N=Nc1ccccc1`, the growth was 89%.

`CSCCC1NC(=O)C(C(C)=Nc2ccccc2)=C1O` (stereo not given): the growth is 117%.

With `CCNC(=O)Nc1ncccc1OCc1ccc(F)cc1`, the growth is 95.5%.

On to `Cc1cc(C(C)(C)C)cc(C)c1Br`, for which the growth was 108%.

Take `Cc1ccc(C=C2C(=O)NC(=O)NC2=O)cc1`: the growth was 101%.

Take `CCCCn1c(C(=O)c2c[nH]c3ccccc23)n[nH]c1=S`: the growth is 90.8%.

As for `O=c1ccc2nc(-c3ccccn3)nn(-c3ccccc3)c-2c1`, the growth was 31.1%.

Turning to `CCOC1Oc2ccccc2C(=O)/C1=N/c1nccs1` (stereo not given), the growth is 106%.

Regarding `Cn1ccnc1C(=O)/C=C/c1ccc(C(=O)Nc2nc3ccccc3[nH]2)cc1`, the growth was 26.7%.

For `CCCCCN1C(=O)/C(=c2\sc3n(c2=O)C2C(NN=3)N(CC)C(=O)N2CC)c2ccccc21` (stereo not given), the growth is -56.6% (active).

As for `C=CCN1C=CC(=O)[C@H](O[Si](C)(C)C(C)(C)C)[C@@H]1/C=C/c1ccccc1`, the growth was -33.3% [100 µM] (active).

For the compound `CCCCCCCCCCCCCCCCOC(=O)c1c(C)[nH]c(/C=C2\N=C(c3ccc[nH]3)C=C2OC)c1C`, the growth is 62.2%.

Regarding `CCOc1ccc(/C=C/C(=O)c2ccccc2)cc1`, the growth is 70.3%.

For the compound `Cc1nc2ccccc2c(/C=C/c2ccc(F)cc2)c1C(N)=O`, the growth was 81.1%.

Consider `COc1cc(CN)ccc1O`, for which the growth is 73.9%.

Regarding `O=C(/C=C/c1cccs1)Nc1ncc(Cc2ccccc2F)s1`, the growth is -40.2% (active).
